Screening results from PubChem.
Only some compounds are listed: those with a hit (about 15% of all), similar ones and a draw of the others.
HCV inhibitor: qHTS Assay for Inhibitors of Hepatitis C Virus (HCV); Huh7.5.1 HCVcc-Cre infection, luciferase reporter, 44 h; Potency, µM (doses to about 41.8 µM), inactives show at the highest dose activity change, negative = inhibition, actives largely listed as inhibitors; 3.4% of 340,000 active; AID 651820, 2012; further: potency means the concentration at half of the fitted maximal effect; on the % scale 0 is the no-effect control and ±100 the full control effect
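1,000 cells/well; 4 h culture; + compound; + HCVcc-Cre (~0.5 moi); 44 h; luciferase substrate, RT 15 min; read 15 sec.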
Pf growth 48h: Primary qHTS for delayed death inhibitors of the malarial parasite plastid, 48 hour incubation; P. falciparum luciferase growth in erythrocytes, 48 h; Potency, µM (highest dose often 28.7 µM), inactives show at the highest dose activity change, negative = inhibition, most hits filed as inhibitors; 5.9% of 310,000 active; AID 504832, 2011; further: potency means the concentration at half of the fitted maximal effect; on the % scale 0 is the no-effect control and ±100 the full control effect
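Luciferase-expressing P. falciparum in infected erythrocytes (2% hematocrit, 0.1% parasitemia final) in RPMI 1640/0.5% Albumax were exposed to compound for 48 hours at 37 C, 5% CO2; growth read as luminescence.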
HCMV inh: qHTS Assay for inhibitors of the human cytomegalovirus (HCMV) | AID 1259415, 2018 | HFF cells, HCMV-luciferase reporter, 72 h; stronger effect = lower value | activity change, negative = inhibition, % at 57.5 µM | 4.5% of 410,000 active; in the data active means activity change below about -60%; inconclusive means no clear call, values can overlap the other calls; inactive means above about -39%; further: on the % scale 0 is the no-effect control and ±100 the full control effect
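Human foreskin fibroblasts infected with luciferase-reporter HCMV at MOI 1 PFU/cell, compounds at two doses. Luciferase measured 72 h post infection; normalized to buffer-only basal and Salinomycin (10uM) controls.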
Pf growth 96h: Primary qHTS for delayed death inhibitors of the malarial parasite plastid, 96 hour incubation | P. falciparum luciferase reporter growth, 96 h | Potency, µM (series often up to 28.7 µM), for inactives: at the highest dose activity change, negative = inhibition, actives largely listed as inhibitors | 6.9% of 320,000 active | AID 504834, 2011; further: potency means the concentration at half of the fitted maximal effect; on the % scale 0 is the no-effect control and ±100 the full control effect
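Readout is luminescence from an integrated firefly luciferase in P. falciparum. Red cells, 2% hematocrit and 0.05% parasitemia final, were cultured with compound through two parasite generations (96 hours) at 37 C, 5% CO2.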
SARS PLpro yeast: qHTS of Yeast-based Assay for SARS-CoV PLP. S. cerevisiae expressing SARS-CoV PLpro, growth rescue. Potency, µM (series often up to 32.9 µM), for the others: top-dose activity, positive = growth rescue, usual class: activators. 0.19% of 330,000 active. AID 485353, 2010; calls by dose curve; further: potency means the concentration at half of the fitted maximal effect; 0% is about no effect; nearly all actives have a fitted effect of over 55% in size
Sm TGR inh: qHTS Assay for the Inhibitors of Schistosoma Mansoni Peroxiredoxins. purified TGR, DTNB reduction, TNB absorbance 405 nm. Potency, µM (top dose mostly 114 µM), inactives show top-dose activity change, negative = inhibition, hits mostly inhibitors. 3% of 360,000 active. AID 485364, 2010; further: potency means the concentration at half of the fitted maximal effect; on the % scale 0 is the no-effect control and ±100 the full control effect; nearly all actives have a fitted effect of over 60% in size
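TGR 20 nM + NADPH 100 uM (dispensed conc.), cpd preinc 15 min RT; start with NADPH (500 uM addition) then DTNB (15 mM addition). Kinetic TNB absorbance, 405 nm filter. Four-parameter Hill fit across titration.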
* marks the source's active call; other numbers are inactive results; ? = inconclusive; / = not tested or not shown; ! = a repeat was not active; [ ] = dose if it differs, or a comment. Unless noted, the call rests on the fitted dose curve; in most records, active means well fitted curve in the direction sought with a large enough effect; inconclusive means small, poorly fitted or top-dose-only effect, or another doubt; inactive means no such curve, though single readings can be large; an effect the other way counts as inactive or inconclusive.

SMILES	HCV inhibitor	Pf growth 48h	HCMV inh	Pf growth 96h	SARS PLpro yeast	Sm TGR inh
COc1ccccc1-c1nn(-c2ccccc2)cc1C(=O)N1CCc2ccccc2C1	?	?	0	3.7µM*	0%	1%
CCC(Sc1nc2n[nH]c(C)c2c(=N)n1-c1cccc(Cl)c1)C(=O)NCCOC (stereo not given)	-27%	?	36	0%	-7%	4%
O=C(c1ccccc1)c1nc[nH]c1C(=O)Nc1ccccc1	10%	?	-65*	6%[5.75 µM]	-2%	0%
CC12CC3(C)CC(C)(C1)CC(C(=O)NC(=S)N1CCCC1)(C2)C3	9%	6.6µM*	-16	?	3%	1%
CN1CCN(S(=O)(=O)c2ccc(NC(=S)NC(=O)c3ccc(Cl)cc3)cc2)CC1	?	4.7µM*	64	2.3µM*	-20%	22µM*
CCCCNC(=O)C(C)(C)n1cc(NC(=O)Cc2ccc(F)cc2)cn1	/	/	2	/	/	/
CN1C(=O)C(=Cc2sc(=O)n(-c3ccccc3)c2N(C)C)C(=O)N(C)C1=O	?	?	-60*	-28%	0%	7%
CCc1cc2c(=O)c(-c3nc(C)cs3)coc2cc1OC(C)C(=O)NCCO (stereo not given)	3%	9%	28	-28%	15%	11%
Cc1cccc2c1-c1sc(C(=O)NCCCN3CCN(c4cccc(Cl)c4)CC3)cc1CO2	/	/	-75*	/	/	0%
Cc1coc2c1C(=O)C(=O)c1c-2ccc2c1CCCC2(C)C	?	?	?	?	-4%	10µM*
O=C(NC1CCCCC1)C(c1ccc2ncccc2c1)N(Cc1ccc2c(c1)OCO2)C(=O)c1cccs1 (stereo not given)	?	?	?	5.9µM*	-1%	-8%
Nc1nc(SCc2ccc(F)cc2)ns1	6%	-4%	-74*	3%	-5%	5%
OCCN1CCN(CC/C=C2/c3ccccc3Sc3ccc(Cl)cc32)CC1	11µM*	10µM*	?	9.3µM*	/	-15%
CC(=O)c1c(C)[nH]c(C(=O)COC(=O)CCCOc2ccccc2)c1C	0%	27%	28	0%	-2%	1%
O=C(NCCN1CCOCC1)c1cc(-c2ccc(Cl)c(Cl)c2)on1	4%	5%	-7	30%	-1%	-6%
O=C(Nc1ccc(N2CCOCC2)cc1)c1ccc2nc(-c3ccco3)c(-c3ccco3)nc2c1	6%	-17%	8	?	-4%	?
Cc1cc(C(=O)N2CCC(Cc3ccccc3)CC2)c(C)o1	-9%	?	26	19%	19%	-33%
COc1cccc(-n2c(/C=C\c3ccc(Cl)cc3)nc3ccccc3c2=O)c1	/	/	?	/	/	9%
CCn1c(-c2ccc(N(C)C)cc2)nc2ccccc21	?	64%	-96*	?	-2%	6%
Cc1ccc(N(CC(=O)NC2CCCCC2)C(=O)c2ccc(C)s2)cc1	?	-19%	-63*	?	-1%	5%
CCC(=O)O[C@@H]1[C@H](C)O[C@H](O[C@H]2[C@@H](N(C)C)[C@H](O)[C@@H](O[C@@H]3[C@@H](CC=O)C[C@@H](C)[C@@H](O)/C=C\C=C/C[C@@H](C)OC(=O)C[C@@H](OC(=O)CC)[C@H]3OC)O[C@H]2C)C[C@]1(C)O	/	?	/	1.3µM*	/	/
NS(=O)(=O)c1ccc(CCNC(=O)c2ccc(Cl)c(S(=O)(=O)N3CCCCC3)c2)cc1	2%	/	?	/	-6%	/
C=CCn1c(SCc2ccccc2C#N)nnc1-c1cc(Br)ccc1O	-8%	2.3µM*	7	-1%	-20%	-9%
